PGC1a acetyl inh: modulators of PGC1a acetylation | U2OS PGC1a acetylation, AlphaScreen anti-acetyl-lysine; with virally co-expressed GCN5 acetyltransferase | inhibition, % at 15.6 µM | actives 0.17% (n = 350,000) | AID 651687;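 active = every replicate shows inhibition of at least 40%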;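 also: 0% = neutral control wells and 100% = positive control wells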
RAD54 inh: inhibitors of human RAD54 branch migration; RAD54 Holliday junction branch migration, FAM/BHQ fluorescence; inhibition, % at 10.4 µM; actives 0.14% (n = 360,000); AID 602329;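 active = mean normalized replicate activity at least 40 and at least half of replicates scoring 40 or more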;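 also: 0% = median of neutral control wells and 100% = median of positive control wells; inhibitors cause a drop in the FAM fluorescence signal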
ERAP1 HTS inh: blocks human ERAP1 aminopeptidase activity; Q9NZ08; actives 0.15% (n = 340,000); AID 652197; inhibition, % at 10.7 µM; recombinant ERAP1, Leu-AMC fluorescence, 60 min;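 active = mean replicate inhibition of at least 30%, or all replicates individually reaching that 30% level; inactive = mean below 30% and not every replicate reaching it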;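 also: 0% = neutral control wells and 100% = L-leucinethiol positive control wells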
MLL AF4-AF9 inh: inhibitors of human MLL-AF4/AF9 interaction. AlphaScreen, biotin-AF4 peptide binding to FLAG-AF9. P42568. inhibition, % at 10 µM. actives 0.47% (n = 350,000). AID 651704;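 active = every replicate reaching a set inhibition limit, whatever the replicate mean, cut at about 25% in these data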;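 also: 0% = plate neutral control median and 100% = total signal loss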
GSIS activator: GLuc luminescence reporter in INS-1E cells, primary screen for activators of glucose-dependent secretion of insulin. INS-1E GLuc reporter insulin secretion, 2-3 h. activation, % at 16.6 µM. actives 0.61% (n = 370,000);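 active = lowest replicate activation of at least 40%, so every replicate reaches that level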;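 also: 0% = median of neutral control wells and 100% = median of IBMX positive control wells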
RAD52 inh: blocks human RAD52 DNA annealing; recombinant RAD52 DNA annealing, FRET fluorescence; inhibition, % at 18.7 µM; AID 651710; actives 0.46% (n = 360,000); P43351;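 active = every replicate showing at least 50% inhibition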
* hit, by the source's call. Rows were chosen to be rich in hits. Some 1.4% of all compounds tested hit in one or more screens of this group.

`CCOC(=O)c1c(NC(=O)COC(=O)CCNS(=O)(=O)c2ccccc2)sc(C(=O)NC)c1C` gave PGC1a acetyl inh 0, RAD54 inh 9, ERAP1 HTS inh 38*, MLL AF4-AF9 inh -1, GSIS activator -2 and RAD52 inh -21.
`Cc1nn(-c2ccccc2)c2c1C(O)CC(C)(C)C2` (stereo not drawn) gave PGC1a acetyl inh 5, RAD54 inh 11, ERAP1 HTS inh 3, MLL AF4-AF9 inh 3, GSIS activator 67* and RAD52 inh -3.
Screening CN(C)c1ccc(-n2cccc2/C=C/[N+](=O)[O-])cc1 returned PGC1a acetyl inh 9, RAD54 inh -1, ERAP1 HTS inh -4, MLL AF4-AF9 inh 25*, GSIS activator -3 and RAD52 inh -1.
For COc1ccc2c3c([nH]c2c1)[C@@H](CO)N(C(=O)NC(C)C)CC31CN(Cc2ccccc2)C1 the results were PGC1a acetyl inh 4, ERAP1 HTS inh -5, MLL AF4-AF9 inh 18, GSIS activator -10 and RAD52 inh 7.
COc1cc(/C=N/NC(=O)c2ccc(NS(=O)(=O)c3cccs3)cc2)cc(OC)c1O was read as PGC1a acetyl inh 0, RAD54 inh -10, ERAP1 HTS inh -2, MLL AF4-AF9 inh 2, GSIS activator -3 and RAD52 inh -4.
For CCOc1cc(/C=C2/NC(=S)NC2=O)ccc1OCc1ccc([N+](=O)[O-])cc1 the results were PGC1a acetyl inh 1, RAD54 inh -3 and GSIS activator 58*.
`C[N+]1(CC(O)COCC2COc3ccccc3O2)CCOCC1` (stereo not drawn) gave PGC1a acetyl inh -16, ERAP1 HTS inh 104*, MLL AF4-AF9 inh 11, GSIS activator 4 and RAD52 inh -15.
`COc1ccc(-n2c(SCC(=O)c3c(N)n(C)c(=O)n(C)c3=O)nc3ccccc32)cc1` gave PGC1a acetyl inh 10 and RAD54 inh -3.
Screening O=S(=O)(N[C@H]1CC[C@@H](CCn2cc(C3(O)CCCC3)nn2)O[C@@H]1CO)c1ccc(F)cc1 returned PGC1a acetyl inh 0, RAD54 inh 2, ERAP1 HTS inh 2, MLL AF4-AF9 inh 6, GSIS activator 1 and RAD52 inh 3.
For CC(C)NC(=O)N(C)C[C@@H]1Oc2ccc(NS(C)(=O)=O)cc2C(=O)N(C)C[C@@H]1C the results were GSIS activator -5.
Cc1ccc(S(=O)(=O)N2[C@@H]3CNC[C@H]2C3c2ccc(-c3ccc(C#N)cc3)cc2)cc1 (stereo partly drawn) was read as PGC1a acetyl inh 3, ERAP1 HTS inh -2, MLL AF4-AF9 inh -3, GSIS activator 3 and RAD52 inh 55*.
`CCS(=O)(=O)c1ccc(N=Nc2ccc(O)c3ncccc23)c(OC)c1` gave PGC1a acetyl inh 34, ERAP1 HTS inh -1, MLL AF4-AF9 inh inconclusive, GSIS activator -2 and RAD52 inh -18.
Screening Cc1noc(C)c1NC(=O)Nc1ccc2c(c1)C(=O)N([C@@H](C)CO)C[C@@H](C)[C@H](CN(C)CC1CC1)OCCCC[C@H](C)O2 returned PGC1a acetyl inh 15, RAD54 inh -1, ERAP1 HTS inh 0, MLL AF4-AF9 inh -6, GSIS activator 1 and RAD52 inh -4.
`O=C(O)CCC(=O)N1CCN(S(=O)(=O)c2ccc3ccccc3c2)CC1` gave RAD54 inh -8, ERAP1 HTS inh 1, MLL AF4-AF9 inh 1, GSIS activator 13 and RAD52 inh -10.
For CC(C)CNC(=O)[C@@H]1c2ccccc2C(=O)N(CC23CC4CC(CC(C4)C2)C3)[C@H]1c1ccc(CO)cc1 the results were PGC1a acetyl inh -8, RAD54 inh 11, ERAP1 HTS inh 0, MLL AF4-AF9 inh -9 and RAD52 inh -13.
Screening C[C@H]1CN([C@@H](C)CO)C(=O)Cc2cc(NS(=O)(=O)c3cn(C)cn3)ccc2O[C@H]1CN(C)CC1CCCCC1 returned PGC1a acetyl inh 5 and GSIS activator 28.
For Cc1cc(NC(=O)COC(=O)c2oc3c(Cl)cccc3c2C)no1 the results were PGC1a acetyl inh -7, RAD54 inh 12 and GSIS activator 65*.
For CN1CCN(/N=C/c2ccc(N(c3ccccc3)c3ccccc3)cc2)CC1 the results were PGC1a acetyl inh 56*, RAD54 inh -6, ERAP1 HTS inh -1, MLL AF4-AF9 inh 7, GSIS activator 13 and RAD52 inh -5.
Screening COc1ccc2c3c([nH]c2c1)[C@H](CO)NCC31CCN(C(=O)Cc2ccccc2)CC1 returned PGC1a acetyl inh -8, ERAP1 HTS inh 2, MLL AF4-AF9 inh -1, GSIS activator -5 and RAD52 inh 9.
Screening C[C@H]1CN([C@@H](C)CO)S(=O)(=O)c2ccc(-c3ccncc3)cc2O[C@H]1CN(C)Cc1ccncc1 returned PGC1a acetyl inh 19 and GSIS activator -3.
`COc1ccc(-c2cn(CC(=O)N3CCC4(CC3)C(=O)NCN4c3ccccc3)nn2)cc1OC` gave ERAP1 HTS inh -3, MLL AF4-AF9 inh 0 and RAD52 inh 18.
Screening C[C@H](CO)N1C[C@H](C)[C@H](CN(C)S(=O)(=O)c2ccc(Cl)cc2)Oc2ccc(NC(=O)C3CC3)cc2CC1=O returned PGC1a acetyl inh -2, RAD54 inh 0, ERAP1 HTS inh -2, MLL AF4-AF9 inh 1, GSIS activator 3 and RAD52 inh -10.
COc1ccc2c3c([nH]c2c1)[C@H](CO)N(C(=O)Nc1c(C)noc1C)CC31CN(CC2CC2)C1 was read as GSIS activator 10.
For Cn1ncc2c(O/N=C(\N)c3ccc(C(C)(C)C)cc3)ncnc21 the results were PGC1a acetyl inh 96* and RAD54 inh 1.
For CCCCOC(=O)c1ccc(-c2ccc(/C=N/NC(=S)NCC)o2)cc1 the results were PGC1a acetyl inh -2 and GSIS activator 159*.
`CCN=C1S/C(=C\c2ccc(O)c(OCC)c2)C(=O)N1CC` gave ERAP1 HTS inh 10, MLL AF4-AF9 inh 6, GSIS activator 57* and RAD52 inh -5.
Screening Cn1cnc([N+](=O)[O-])c1S(=O)(=O)c1cccc(Cl)c1 returned ERAP1 HTS inh 1, MLL AF4-AF9 inh 0, GSIS activator 104* and RAD52 inh -2.
